Test results: PubChem BioAssay (Tox21)
A number with no mark means an inactive call. Results filed as inconclusive are left out. Entries that show only a call come without a potency. The source made the active and inactive calls. The call rests on the fitted dose curve.

Columns and labels:
[1] = target: Acetylcholinesterase (Homo sapiens) (UniProt P22303); experiment: Acetylcholinesterase (AChE) small molecule antagonists: colormetric cell-based qHTS assay (AID 1347395); further: nearly all actives have a fitted effect of over 30% in size; further: potency means the concentration at half of the fitted maximal effect
Summary of the method: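 Homogeneous whole-cell format. SH-SY5Y cells seeded overnight, dosed with compound (30 min, 37 C, 5% CO2), then given DTNB/acetylthiocholine cocktail for 90 min at 37 C; colorimetric signal.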

[2] = target: Acetylcholinesterase (Homo sapiens) (UniProt P22303); experiment: Acetylcholinesterase (AChE) small molecule antagonists: enzyme-based qHTS assay (AID 1347397); settings: Potency: AChE enzyme activity inhibition; outcome: AChE enzyme activity inhibition; further: nearly all actives have a fitted effect of over 55% in size; further: potency means the concentration at half of the fitted maximal effect
Summary of the method: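 Absorbance-based detection of thiocholine with DTNB served as the read-out. Recombinant human AChE was exposed to compound for 30 min at RT before a 10 min RT incubation with acetylthiocholine.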

[3] = target: Acetylcholinesterase (Homo sapiens) (UniProt P22303); experiment: Acetylcholinesterase (AChE) small molecule antagonists: enzyme-based qHTS assay with human liver microsomes (AID 1347399); settings: Potency: qHTS inhibition; outcome: qHTS inhibition; further: nearly all actives have a fitted effect of over 60% in size
Summary of the method: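 Recombinant human AChE (50 mU/mL in the enzyme mix) and human liver microsomes (0.25 mg/mL final) were preincubated with compound and NADPH (0.25 mg/mL final) for 30 min at 37 C. Acetylthiocholine/DTNB was then added; thiocholine was read colorimetrically after 10 min at room temperature.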

Acetylcholinesterase (Homo sapiens), sequence (P22303 whole entry, looked up): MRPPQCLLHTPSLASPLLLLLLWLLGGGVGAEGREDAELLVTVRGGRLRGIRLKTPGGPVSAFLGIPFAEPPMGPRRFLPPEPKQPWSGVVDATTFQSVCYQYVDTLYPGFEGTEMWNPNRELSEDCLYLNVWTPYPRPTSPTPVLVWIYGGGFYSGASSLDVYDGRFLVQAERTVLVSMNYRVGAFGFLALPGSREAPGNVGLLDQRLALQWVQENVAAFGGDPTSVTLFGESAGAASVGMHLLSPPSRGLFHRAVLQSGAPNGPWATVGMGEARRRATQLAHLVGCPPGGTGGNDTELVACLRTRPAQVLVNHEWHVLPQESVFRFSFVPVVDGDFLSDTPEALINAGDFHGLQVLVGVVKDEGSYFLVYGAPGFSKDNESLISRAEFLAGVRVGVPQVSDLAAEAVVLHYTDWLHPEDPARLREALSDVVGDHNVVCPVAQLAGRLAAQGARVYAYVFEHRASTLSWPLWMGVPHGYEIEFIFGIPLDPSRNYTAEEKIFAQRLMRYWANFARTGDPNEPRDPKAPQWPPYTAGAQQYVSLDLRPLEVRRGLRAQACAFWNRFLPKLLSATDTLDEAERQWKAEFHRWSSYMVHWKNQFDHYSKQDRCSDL

Row | Compound | Potency [1] | Potency [2] | Potency [3] | activity, negative = inhibition [1] | activity change, negative = inhibition [2] | activity change, negative = inhibition [3]
1 | O=C(CCBr)N1CCN(C(=O)CCBr)CC1 | inactive | inactive | inactive |  |  | 
2 | Cc1c(-c2ccccc2)oc2c(C(=O)OCCN3CCCCC3)cccc2c1=O | inactive | inactive | inactive |  |  | 
3 | CO[C@@H]1[C@@H](O[C@@H]2O[C@H](C)[C@@H](O[C@H]3C[C@@](C)(O)[C@@H](O)[C@H](C)O3)[C@H](N(C)C)[C@H]2O)[C@@H](CC=O)C[C@@H](C)[C@@H](O[C@@H]2CC[C@H](N(C)C)[C@@H](C)O2)/C=C/C=C/C[C@@H](C)OC(=O)C[C@H]1OC(C)=O | inactive | inactive | inactive |  |  | 
4 | O=C1Cc2cc(CCN3CCN(c4nsc5ccccc45)CC3)c(Cl)cc2N1 | inactive | inactive | inactive |  |  | 
5 | CN1CC(=O)N2[C@H](c3ccc4c(c3)OCO4)c3[nH]c4ccccc4c3C[C@@H]2C1=O | 27.5 µM (active) | inactive | inactive |  |  | 
6 | CC(C(O)c1ccccc1)N(C)CCOC(c1ccccc1)c1ccccc1 (stereo unspecified) | inactive | inactive | inactive |  |  | 
7 | CCC(=O)CC | inactive | inactive | inactive |  |  | 
8 | CCN(CC)CCOCCOC(=O)C1(c2ccccc2)CCCC1 | inactive | inactive | inactive |  |  | 
9 | Cc1cc(-c2ccccc2)nnc1NCCN1CCOCC1 | inactive | inactive | inactive |  |  | 
10 | CN(C)CCN1C(=O)c2ccccc2N(C)c2ccccc21 | inactive | inactive | inactive |  |  | 
11 | Cc1ccc2c(Br)cc(Br)c(O)c2n1 | inactive | inactive | inactive |  |  | 
12 | O=C(Cl)c1cc(C(=O)Cl)cc(C(=O)Cl)c1 | inactive | inactive | inactive |  |  | 
13 | CCCC=O | inactive | inactive | inactive |  |  | 
14 | N#CCc1cccc(C(F)(F)F)c1 | inactive | inactive | inactive |  |  | 
15 | CN1CCN(Cc2cc(-c3ccc4[nH]c(=O)oc4c3)co2)[C@@H](c2ccc(F)cc2)C1 | inactive | inactive | inactive |  |  | 
16 | O=C(CCCN1CCN(c2ccc(F)cc2)CC1)NC1c2ccccc2CSc2ccccc21 (stereo unspecified) | inactive | inactive | inactive |  |  | 
17 | CC1=CC(=O)[C@H]2C[C@@H]1C2(C)C | inactive | inactive | inactive |  |  | 
18 | OCc1c[nH]c2ccccc12 | inactive | inactive | inactive |  |  | 
19 | CCCOc1ccc2c(c1)CC[C@@H]1[C@@H]2CC[C@]2(C)C(OC)CC[C@@H]12 (stereo partly specified) | inactive | inactive | inactive |  |  | 
20 | Cc1oc2c(NC(=O)c3c(Cl)cccc3Cl)cccc2c1C(C)(C)O | inactive | inactive | inactive |  |  | 
21 | COc1ccc2nc(SCc3ncc(C)c(OC)c3C)[nH]c2c1 | inactive | inactive | inactive |  |  | 

Row | Compound | Potency [1] | Potency [2] | Potency [3] | activity, negative = inhibition [1] | activity change, negative = inhibition [2] | activity change, negative = inhibition [3]
22 | CCCc1ccc(N)cc1 | inactive | inactive | inactive |  |  | 
23 | O=C1CCc2cc(OCCCCc3nnnn3C3CCCCC3)ccc2N1 | 24.5 µM (active) | inactive | inactive |  |  | 
24 | CNC(=O)c1ccccc1Sc1ccc2c(/C=C/c3ccccn3)n[nH]c2c1 | inactive | inactive | inactive |  |  | 
25 | CCCCCN(CCCCC)C(=O)C(CCC(=O)O)NC(=O)c1ccc(Cl)c(Cl)c1 (stereo unspecified) | inactive | inactive | inactive |  |  | 
26 | Cc1cc(O)c2ccccc2c1O | inactive | inactive | inactive |  |  | 
27 | CCCCCCCC/C=C/C(=O)O | inactive | inactive | inactive |  |  | 
28 | CCCCCCCCCCCC(C)=O | inactive | inactive | inactive |  |  | 
29 | Cc1nc(-c2ccc(OCC(C)C)c(C#N)c2)sc1C(=O)O | 27.5 µM (active) | inactive | inactive |  |  | 
30 | CC1(CN2CCC(n3c(=O)[nH]c4ccccc43)CC2)OCc2ccccc2-n2cccc21 (stereo unspecified) | inactive | inactive | inactive |  |  | 
31 | CC(=O)OCC(=O)Nc1cc(C#N)cc(NC(=O)COC(C)=O)c1Cl | inactive | inactive | inactive |  |  | 
32 | C=CCSCC1Nc2cc(Cl)c(S(N)(=O)=O)cc2S(=O)(=O)N1 (stereo unspecified) | inactive | inactive | inactive |  |  | 
33 | N=C1N=C(N)c2ccccc21 | inactive | inactive | inactive |  |  | 
34 | CCOC(=O)CC | inactive | inactive | inactive |  |  | 
35 | CN1CCCC(CC2c3ccccc3Sc3ccccc32)C1 (stereo unspecified) | inactive | inactive | inactive |  |  | 
36 | Cc1ccc(C2OC[C@@H]3OC(c4ccc(C)cc4)O[C@H]([C@H](O)CO)[C@@H]3O2)cc1 (stereo partly specified) | inactive | inactive | inactive |  |  | 
37 | CCCOc1sc(C(=O)N2CCC(c3cc(CN)ccc3F)CC2)c(C)c1Br | inactive | 73 µM (active) | inactive |  |  | 
38 | Oc1cc2ccccc2c2ccccc12 | inactive | inactive | inactive |  |  | 
39 | COc1cc(S(=O)(=O)O)c(C)cc1N=Nc1c(O)ccc2cc(S(=O)(=O)O)ccc12 | inactive | inactive | inactive |  |  | 
40 | Cc1nc(N)nc(N)c1-c1ccc(Cl)c(Cl)c1 | inactive | inactive | inactive |  |  | 
41 | CCC(C)S (stereo unspecified) |  |  |  | 1.56% [at 4.07 µM] | 0.922% [at 4.07 µM] | -0.581% [at 4.07 µM]
42 | COc1ccc(C(=O)NCc2ccc(OCCN(C)C)cc2)cc1OC | 6.92 µM (active) | 27.5 µM (active) | inactive |  |  | 
